Laboratory results as given in PubChem BioAssay AID624305 (National Center for Advancing Translational Sciences (NCATS), 2012).
Inconclusive results are not listed. A number with no mark means an inactive call. Calls of active or inactive are those of the source. Calls follow the shape of the dose curve; as a rule, active = well fitted activation curve with a large enough effect; inconclusive = small, poorly fitted or top-dose-only effect; inactive = no such curve, though single readings can be large or run the other way.

Assay: qHTS assay for re-activators of p53 using a Luc reporter: Hit Validation; also: nearly all actives have a fitted effect of over 75% in size; as to activation: 0% is about no effect
Conditions: p53-responsive luciferase reporter cells, luminescence, H1299 line expressing heat-sensitive Ala138Val p53; series mostly up to 46.1 µM; activation: at the top concentration
How it was run: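 H1299 (p53-null) cells stably carrying p53-A138V and a BP100-luciferase reporter, 1000 cells/well, treated 24 h at 37 deg C. Compounds at several concentrations, 1:5 dilution; nocodazole control; luminescence read after 10 min with detection reagent.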
Potency is read from the fitted curve at half-maximal effect.

| SMILES | activation | Potency |
| --- | --- | --- |
| CCN1CCN(/C=N/c2nc3c(s2)CCCC3)CC1 | -13% |  |
| COc1cc(NC(=O)C(C)C)ccc1NC(=O)c1ccco1 |  | 7310 nM (active) |
| COc1ccnc(CSC(N)=Nc2ccccc2OC)c1 | 18.8% |  |
| COc1ccccc1C(=O)CSc1nccn1C | 31.8% |  |
| O=C(Nc1nnc(-c2cccs2)o1)c1cccc(C(F)(F)F)c1 | -4.17% |  |
| O=C(NCC(=O)N1CCN(c2ncccn2)CC1)c1ccc(F)cc1 | 18.2% |  |
| COCCn1c(SCC(=O)c2c(N)n(C3CC3)c(=O)[nH]c2=O)nnc1-c1cccc(C)c1 | -7.81% |  |
| Cc1ccc(C(=O)NCC(=O)N2CCCCCC2)cc1 | 26% |  |
| COc1cccc(/C=N/NC(=O)CCc2n[nH]c(=O)[nH]c2=O)c1O | 5.21% |  |
| COc1ccc(-c2nnc(-c3ccc(Br)o3)o2)cc1OC | 22.4% |  |
| CN(C)c1ccc(/C=N/Nc2nncc3ccccc23)cc1 |  | 366 nM (active) |
| Cc1cccc(NC(=O)c2ccccn2)c1C |  | 14600 nM (active) |
| Cc1cc(Br)c(S(=O)(=O)NCCN2CCOCC2)cc1C | 6.25% |  |
| COCC(C)NC(=O)C1CC(=O)N(c2ccc(C)cc2)C1 (stereo not drawn) | -21.3% [at 9.22 µM] |  |
| C/C(CC(C)C)=N\NC(=O)Nc1ccccc1 | 29.2% |  |
| O=C(Nc1ccc2c(c1)CCC2)c1ccccc1F |  | 366 nM (active) |
| Cc1ccc2cc3c(N)c(C(=O)N4CCOCC4)sc3nc2c1 |  | 1030 nM (active) |
| O=C(Cc1ccccc1)NCc1ccc(F)cc1 | 34.4% |  |
| O=C(Nc1ccc2c(c1)OCO2)c1cc(Cl)ccn1 |  | 4610 nM (active) |

| SMILES | activation | Potency |
| --- | --- | --- |
| C/C(=N/NC(=S)Nc1ccccc1)c1ccc2c(c1)OCO2 | -85.9% |  |
| CCOC(=O)N1CCN(S(=O)(=O)c2ccc(C(=O)NNc3nc4cc(C)cc(C)c4s3)cc2)CC1 | 6.68% [at 9.22 µM] |  |
| Clc1ccc(OCc2nc(-c3ccccn3)no2)c(Br)c1 |  | 1030 nM (active) |
| COc1cc(C(=O)NCCc2cn3ccc(C)cc3n2)cc(OC)c1OC | 13.6% [at 9.22 µM] |  |
| Cc1ccc(-c2nnc(SCc3ccccc3F)o2)cc1 |  | 1300 nM (active) |
| CC(=O)c1cccc(NS(=O)(=O)N(C)C)c1 | -1.04% |  |
| O=C(/C=C/c1cnc2ccccc2n1)NC12CC3CC(CC(C3)C1)C2 |  | 9200 nM (active) |
| O=C(Nc1ccc(NC(=O)C2CCCCC2)cn1)c1ccco1 |  | 2590 nM (active) |
| CC(C)(C)c1cc(-n2ccnc2)n2ncc(-c3ccc(Cl)cc3)c2n1 | 0.521% |  |
| Clc1ccc(-c2cn3cc(Br)ccc3n2)cc1Cl |  | 206 nM (active) |
| c1cnc2c(OCc3nc4ccccc4[nH]3)cccc2c1 |  | 6510 nM (active) |
| CCOc1ccc(OCCSc2nc3ccccc3n2CC(=O)O)cc1 | -1.04% |  |
| O=C(CSc1nc2ccccc2c(=O)[nH]1)c1ccc(O)c(O)c1 | 21.4% |  |
| CC1CC1C(=O)Nc1nc2ccc(S(C)(=O)=O)cc2s1 (stereo not drawn) | 37.5% |  |
| CCOc1ccc(-c2cnc3ccccc3n2)cc1 | -85.9% |  |
| Cc1ccc(-c2cc3nc(C)cc(NCc4ccco4)n3n2)cc1 |  | 7310 nM (active) |
| CCOCCCNc1nc2c([nH]1)c(=O)n(C)c(=O)n2C | 6.25% |  |
| O=C(COC(=O)c1ccc(F)cc1)NC1CC1 | -10.4% |  |
| Cn1ncc([N+](=O)[O-])c1C(=O)Nc1ccc(C2CCCCC2)cc1 | 24% |  |
